Twelve compounds from PubChem BioAssay (NCI) can be followed below.

The structures appear in SMILES notation. This is part of a sample that, as a whole, favours compounds with a hit. Of some 83,000 tested, about 20% had one in any assay.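 Compound tested at a single concentration for 48 hours in 96-well plates; a percent growth value below 10 was scored as active.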 Unmarked numbers belong to inactive results. Active and inactive are the calls of the source.

Common to all, as to assay: NCI-60 one-dose screen, 48 h (100 = growth as untreated, 0 = no growth, -100 = all killed)
Details in all cases: 10 µM

In assay [1] the test system is K-562 leukemia.
The test system of assay [2] is MALME-3M melanoma.
Assay [3] concerns MDA-MB-231 breast.
Assay [4] deals with RXF 393 renal.
The test system of assay [5] is SF-268 CNS.
The subject of assay [6] is SF-295 CNS.
The test system of assay [7] is SF-539 CNS.
Assay [8] relates to UACC-257 melanoma.
Assay [9] concerns M14 melanoma.
Assay [10] deals with HCT-15 colon.
In assay [11] the test system is HT29 colon.
The subject of assay [12] is SNB-75 CNS.
In assay [13] the test system is SNB-19 CNS.
The subject of assay [14] is U251 CNS.
Assay [15] deals with PC-3 prostate.
The subject of assay [16] is SK-MEL-5 melanoma.
The test system of assay [17] is LOX IMVI melanoma.
The test system of assay [18] is SK-MEL-28 melanoma.
For assay [19], the system named is SK-MEL-2 melanoma.
Assay [20] concerns UACC-62 melanoma.

Consider `O=C(O)CC(Cl)C(Cl)CC(=O)O` (stereo not given), for which the growth in assay [1] is 103%; in assay [2] it was 90.7%; in assay [3] it was 117%; in assay [4], 127%; in assay [5], 105%; in assay [6] it was 92.7%. Moreover, the growth is 99.3% in assay [7]; 92.2% in assay [8]; 102% in [9]; 99.2% in [10]; 101% in assay [11]; 103% in [12]. For the same compound, the growth in [13] is 103%; in assay [14], 98.6%; in [15] it was 98.1%; in assay [16], 108%; in assay [17], 94%; in [18], 107%. The growth in [19] is 107%.
Consider `COc1ccc(-c2nn(-c3cccc(NC(=O)c4ccc5c(c4)OCCO5)c3)cc2-c2ccncc2)cc1Cl`, for which the growth in [1] is 18.4%; in [2], 4.38% (active); in assay [3], 27.2%; in [4] it was 0.93% (active); in [5], 34.8%; in assay [6], -26% (active). Also, the growth was -20.7% (active) in assay [7]; 34.9% in [8]; 13.5% in assay [9]; 32.8% in [10]; 0.486% (active) in assay [11]; 2.6% (active) in [12]. In addition, the growth in assay [13] is 70.8%; in [14], -9.64% (active); in [15] it was 10.4%; in assay [16], 20%; in assay [17], 29.9%; in [18], 38.3%.
Take `N#Cc1c(C#N)c(SSc2c(C#N)c(C#N)c(N)n2-c2ccccc2)n(-c2ccccc2)c1N`: the growth was -17.7% (active) in assay [1]; 95.1% in [2]; 100% in assay [3]; 98.8% in [4]; 112% in assay [5]; 115% in assay [6]. Further, the growth in assay [7] is 103%; in assay [8], 103%; in assay [9], 115%; in [10], 102%; in assay [11], 101%; in assay [12] it was 71.7%. Moreover, the growth in [13] is 103%; in [14], 114%; in assay [15], 49%; in assay [16], 96.7%; in [20], 94.8%; in assay [17], 96.4%. In addition, the growth in assay [19] is 98.5%.
Consider `O=C(O)c1ccc(P(=O)(O)O)c([N+](=O)[O-])c1`, for which the growth in assay [1] is 107%; in assay [2], 97.7%; in assay [3], 108%; in assay [4] it was 105%; in [5] it was 110%; in assay [6] it was 99.2%. Also, the growth is 104% in [7]; 92.2% in assay [8]; 114% in assay [9]; 102% in assay [10]; 101% in assay [11]; 87.1% in assay [12]. Besides, the growth is 107% in [13]; 95.1% in assay [14]; 97.7% in assay [15]; 95.3% in [16]; 108% in [20]; 102% in assay [17]. Also, in assay [19], the growth was 117%.
On to `CC1(C)Cc2c(sc3ncn4nc(-c5ccc(O)cc5)nc4c23)CO1`, for which the growth is 76.8% in assay [1]; 68.2% in [2]; 70.5% in assay [3]; 66.3% in [4]; 64.1% in [5]; 76.2% in assay [6]. Besides, the growth in assay [7] was 75.1%; in assay [8], 89.7%; in [9], 86.6%; in assay [10], 75.1%; in assay [11] it was 111%; in [12], 35.5%. In addition, the growth in assay [13] is 79.9%; in assay [14], 60.6%; in assay [15] it was 44.4%; in assay [16], 56.7%; in assay [17], 75%; in [18] it was 73.5%. Also, the growth in assay [19] is 84.7%.
For `Cc1nc2ccc(CN(C)c3ccc(C(=O)N[C@@H](CCC(=O)O)C(=O)O)s3)cc2c(=O)[nH]1`, the growth is 30.6% in assay [1]; 60.7% in assay [2]; 89.4% in [3]; 31.8% in assay [4]; 26.4% in assay [5]; 22.9% in assay [6]. Further, the growth was 6.05% (active) in assay [7]; 46.7% in [8]; 21.8% in assay [9]; 74.5% in assay [10]; 55.1% in assay [11]; 43.4% in assay [12]. Besides, the growth in [13] was 42.8%; in [14], 56.3%; in assay [15], 56.5%; in [16] it was 28.7%; in [20] it was 40.1%; in [17] it was 26.8%. In addition, the growth in [19] was 105%.
For the compound `Nc1c(C(=O)Nc2cccc(F)c2)sc2nc3c(cc12)C(=O)CCC3`, the growth in [1] is 20.1%; in assay [2], 32.4%; in [3], 40.8%; in [4], -14.3% (active); in assay [5], 73.5%; in assay [6] it was 7.23% (active). In addition, the growth in assay [7] is -17.4% (active); in [8], 57.3%; in assay [9], 15.3%; in assay [10] it was 25.8%; in [11], 16.7%; in assay [12], 24.9%. In addition, the growth was 32.1% in assay [14]; 20.7% in assay [15]; 43.2% in assay [16]; 43.4% in [20]; 46.5% in assay [17]; 49.7% in assay [18]. In addition, in assay [19], the growth was 43.3%.
For the compound `COc1ccc(Cl)cc1C(=O)Nc1nc2ccc(Cl)cc2s1`, the growth in [1] is 86.8%; in assay [2], 83.3%; in assay [3], 70.9%; in assay [4], 95%; in assay [5], 83.2%; in assay [6] it was 170%. Moreover, the growth in [7] was 86.4%; in assay [8] it was 102%; in [9], 95.1%; in [10], 86.5%; in assay [11], 109%; in assay [12], 74.3%. Further, the growth in [13] was 103%; in assay [15], 84.4%; in [16], 92.8%; in assay [17], 81.2%; in assay [18], 105%; in [19], 104%.
`O=C(Nc1cccc(-n2cc(-c3ccncc3)c(-c3cc(O)cc(Cl)c3)n2)c1)Nc1ccc(Cl)c(C(F)(F)F)c1`: the growth was 5.24% (active) in [1]; -24.9% (active) in [2]; -47.3% (active) in assay [3]; -49.5% (active) in assay [4]; 42.1% in assay [5]; 14.3% in assay [6]. Besides, the growth in assay [7] was 32.6%; in assay [8], -40% (active); in assay [9], -16.8% (active); in [10], 5.79% (active); in assay [11], 35.3%; in assay [12], 24.1%. In addition, the growth in assay [13] is 44.5%; in assay [15], 5.34% (active); in assay [16] it was 23.8%; in assay [20] it was -1.44% (active); in [17] it was 2.08% (active); in assay [18], -13.5% (active). Moreover, the growth in assay [19] was -37.9% (active).
Regarding `CC/C(=C(/c1ccc(OCCN(C)C)cc1)c1ccc(OC(=O)CCC(=O)c2c(C)[nH]c(/C=C3\N=C(c4ccc[nH]4)C=C3OC)c2C)cc1)c1ccccc1`, the growth was 0.3% (active) in assay [1]; -9.96% (active) in assay [2]; -30% (active) in [3]; 15.2% in assay [4]; 31.2% in assay [5]; 33.5% in assay [6]. The growth is 49.7% in assay [7]; 45.5% in [8]; -66.6% (active) in assay [9]; 3.7% (active) in assay [10]; 6.7% (active) in [11]; 28.3% in assay [12]. The growth was 72.7% in assay [13]; 19.3% in assay [15]; 2.36% (active) in assay [16]; -45% (active) in assay [17]; 62.1% in [18]; -11.4% (active) in assay [19].
On to `O=C1/C(=C\c2ccc(F)cc2)CN(C(=O)c2ccccc2F)C/C1=C\c1ccc(F)cc1`, for which the growth in [1] was -0.921% (active); in [2], -55.2% (active); in assay [3], -38.7% (active); in assay [4], -83.2% (active); in [5], 0.452% (active); in assay [6], -30.7% (active). The growth in assay [7] was 0.221% (active); in [8] it was -28.2% (active); in assay [9], -48.4% (active); in [10], -16.3% (active); in assay [11] it was -37% (active); in assay [12], 52.9%. Moreover, the growth is 33.4% in assay [13]; -34.3% (active) in assay [15]; -58.6% (active) in assay [16]; -77.6% (active) in assay [20]; -80.8% (active) in [17]; -72.5% (active) in assay [18]. Besides, the growth in [19] was 30.4%.
For the compound `c1ccc(CP(Cc2ccccc2)c2ccccc2)cc1`, the growth in assay [1] is 83.4%; in assay [2], 82.3%; in assay [3] it was 98.3%; in assay [4] it was 113%; in assay [5], 110%; in assay [6] it was 82.4%. Also, the growth in assay [7] is 110%; in assay [8] it was 95.5%; in assay [9] it was 95.4%; in assay [10], 95.1%; in [11] it was 88.2%; in [12] it was 101%. Besides, the growth is 105% in assay [13]; 86.2% in [15]; 99% in [16]; 99.3% in assay [20]; 86.8% in [17]; 110% in [18]. The growth in assay [19] was 97%.
